Bioassay records as filed in PubChem BioAssay.
Only some compounds are listed: those with a hit (about 9.4% of all), similar ones and a draw of the others.
Rab9 promoter act = qHTS Assay for Rab9 Promoter Activators. Huh7 Rab9 promoter-luciferase reporter, luminescence, 24 h. Potency, µM (series often up to 9.22 µM), hits mostly activators. actives 2.8% (n = 320,000). AID 485297, 2010; further: nearly all actives have a fitted effect of over 60% in size
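Luminescence from Amplite-detected luciferase (10 minutes, ambient) reports Rab9 promoter activation. Before that, stable Rab9-luciferase Huh7 cells (1500/well, reduced-serum OP-MEM I plus 10% FBS) were exposed to compound for 24 hours at 37C.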
FLuc modulator = qHTS profiling assay for firefly luciferase inhibitor/activator using purifed enzyme and Km concentrations of substrates (counterscreen for miR-21 project). purified FLuc, Km substrates, luminescence inhibition. actives 6.9% (n = 360,000). Luciferin 4-monooxygenase (Photinus pyralis), P08659. Potency, µM (top dose mostly 57.5 µM), usual class: inhibitors; further: nearly all actives have a fitted effect of over 55% in size
Target sequence (P08659 whole entry, looked up): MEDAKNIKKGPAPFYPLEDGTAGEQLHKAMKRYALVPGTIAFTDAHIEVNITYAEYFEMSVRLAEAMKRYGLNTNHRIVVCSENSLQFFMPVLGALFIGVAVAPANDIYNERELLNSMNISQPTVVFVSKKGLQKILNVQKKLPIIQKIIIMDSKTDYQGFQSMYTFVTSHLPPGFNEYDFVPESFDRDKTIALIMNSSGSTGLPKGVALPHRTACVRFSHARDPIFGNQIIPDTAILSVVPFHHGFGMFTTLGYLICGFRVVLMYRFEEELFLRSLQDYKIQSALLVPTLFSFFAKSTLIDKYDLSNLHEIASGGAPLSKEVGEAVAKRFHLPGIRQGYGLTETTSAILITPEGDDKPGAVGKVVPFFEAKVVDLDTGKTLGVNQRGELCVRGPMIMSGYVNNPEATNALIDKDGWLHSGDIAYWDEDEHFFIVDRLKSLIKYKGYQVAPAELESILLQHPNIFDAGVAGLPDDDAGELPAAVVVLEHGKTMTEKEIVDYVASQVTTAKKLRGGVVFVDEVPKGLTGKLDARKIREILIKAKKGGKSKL
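Purified P. pyralis luciferase (10nM final) with 10uM D-luciferin and 10uM ATP (Km levels) in 50mM Tris acetate pH 7.5, 10mM Mg acetate, 0.01% Tween-20, 0.05% BSA; qHTS 6-point titration, ~60 µM downward; luminescence read.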
NPC1 promoter act = qHTS Assay for NPC1 Promoter Activators; Huh7 NPC1 promoter luciferase reporter, 24 h; Potency, µM (top dose mostly 9.22 µM), usual class: activators; actives 2.4% (n = 320,000); AID 485313, 2010; further: nearly all actives have a fitted effect of over 60% in size
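Cells: Huh7 expressing luciferase under the NPC1 promoter, 1500/well. Seeded 2 h, compound added, incubated 24 h at 37 °C. Luciferase reagent, 10 min ambient, then luminescence.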
ELG1 DNA repair = qHTS screen for small molecules that inhibit ELG1-dependent DNA repair in human embryonic kidney (HEK293T) cells expressing luciferase-tagged ELG1. Potency, µM (doses to about 46.1 µM), actives largely listed as inhibitors. HEK293T ELG1-luciferase reporter, luminescence, 16 h; DNA damage induced by 5-fluorouridine. actives 2.3% (n = 330,000); further: nearly all actives have a fitted effect of over 55% in size
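Cells (2,000 per well) received 5-fluorouridine plus test compound or DMSO and were incubated 16 hr at 37 °C, 5% CO2. Luciferase activity was read by luminescence 30 min after ONE-Glo addition; signal suppression marked inhibition of damage-induced ELG1 function.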
ELG1 genotox = qHTS screen for small molecules that induce genotoxicity in human embryonic kidney (HEK293T) cells expressing luciferase-tagged ELG1 | HEK293T ELG1-luciferase reporter, luminescence, 16 h | Potency, µM (top dose mostly 46 µM), actives largely listed as activators | actives 1.3% (n = 330,000) | AID 504466, 2011; further: nearly all actives have a fitted effect of over 60% in size
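HEK293T cells expressing luciferase-tagged ELG1 were exposed to compound or DMSO vehicle for 16 hr at 37 °C and 5% CO2. Luciferase activity was then measured with ONE-Glo after 30 min at room temperature.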
SMN2 splice up = qHTS Assay for Enhancers of SMN2 Splice Variant Expression; HEK293 SMN2-luciferase splicing reporter, luminescence, 30-36 h; Potency, µM (doses to about 46.1 µM), usual class: activators; actives 2.8% (n = 210,000); AID 1458, 2008; further: nearly all actives have a fitted effect of over 55% in size
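qHTS luciferase splicing reporter: luminescence rises when SMN2 exon 7 is included in transfected HEK293 cells. Compound exposure lasted 30-36 h at 37C, with 4.5 mM final sodium butyrate as control, followed by a ONE-Glo read.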
A number is an active result; – = inactive; ? = inconclusive; · = no result shown; [ ] = another dose, or the depositor's remark. The call rests on the fitted dose curve; in most records, active means well fitted curve in the direction sought with a large enough effect; inconclusive means small, poorly fitted or top-dose-only effect, or another doubt; inactive means no such curve, though single readings can be large; an effect the other way counts as inactive or inconclusive.

SMILES | Rab9 promoter act | FLuc modulator | NPC1 promoter act | ELG1 DNA repair | ELG1 genotox | SMN2 splice up
COCCCn1c(=O)c2sccc2n2c(CCCC(=O)Nc3cccc(C(F)(F)F)c3)nnc12 | · | – | · | · | · | ·
Cc1cc(N2CCN(C)CC2)nc2ccc(NC(=O)c3ccc4c(c3)OCO4)cc12 | ? | 13.5µM | – | ? | – | ·
COc1cccc(-c2nnc(-c3ccccc3NC(=O)c3cccc(C(F)(F)F)c3)o2)c1 | · | – | · | · | · | –
Cc1ccc(NC2Sc3ccccc3NC2=O)cc1Cl (centres undefined) | – | 19µM | – | – | – | ·
O=S(=O)(c1ccc(-n2cnnn2)cc1)N1CCN(c2cccc(C(F)(F)F)c2)CC1 | · | – | · | · | · | –
CCN(c1ccccc1)S(=O)(=O)c1nnc(NC(=O)COc2cccc(C)c2)s1 | · | – | · | · | · | ·
O=C(COC(=O)c1cccc(NC(=O)c2ccc(Br)cc2)c1)c1ccc(Cl)cc1 | · | 2.69µM | · | · | · | ?
Cn1nccc1C(=O)N/N=C/c1ccccc1[N+](=O)[O-] | 2.82µM | 13.5µM | 2.51µM | ? | ? | ·
Cc1cnc(NC(=O)COc2cccc3c2OC(C)(C)C3)s1 | – | – | – | – | – | 20µM
O=C(Nc1ccc(Cl)cc1)Nc1ccc(-c2cnco2)cc1 | – | – | – | – | – | ·
Cn1c(=O)c(C(=O)COC(=O)c2cc(-c3ccco3)nc3ccccc23)c(N)n(CC2CC2)c1=O | – | ? | – | 6.5µM | – | –
Cc1ccc(N2C(=O)CS(=O)(=O)C23C(=O)N(Cc2ccccc2F)c2ccccc23)cc1Cl (centres undefined) | · | – | · | · | · | –
COc1cccc(C(=O)N(Cc2ccco2)c2ccccn2)c1 | · | – | · | · | · | ·
O=C(O)CSc1nc(-c2ccccc2)nc2c1oc1ccccc12 | – | 21µM | – | – | – | –
Cn1c(SCc2ccc(C#N)cc2Cl)nc2ccccc21 | 3.5µM | 6µM | 2.2µM | ? | 21µM | 14µM
CC(C)c1ccc(/C=C/C(=O)N2CCCCCC2)cc1 | – | 15.1µM | – | ? | ? | –
O=C(CSc1nccn1Cc1ccccc1)Nc1nc2ccccc2s1 | · | 17µM | · | · | · | ·
CCOc1ccccc1NC(=O)c1ccc2c(c1)CCN2S(C)(=O)=O | · | – | · | · | · | –
O=C(Nc1ccc(Cl)cc1Cl)c1cc(S(=O)(=O)N2CCC3(CC2)OCCO3)ccc1F | · | – | · | · | · | ·
COc1ccc(C(=O)Nc2ccccc2C(=O)N/N=C/c2ccco2)cc1 | ? | 0.48µM | – | ? | ? | ·
CC(=O)c1cccc(NC(=O)/C=C/c2ccc(S(=O)(=O)N3CCOCC3)cc2)c1 | · | · | · | 23µM | – | ·
C[C@H]1Cc2c(COc3ccccc3)nc3c(c2CO1)CN(C(=O)C1CC1)CC3 | · | · | · | · | · | –[9.22 µM]
CCOc1ccccc1N(C)C(=O)c1c2c(nc3ccccc13)C(=O)N(C1CCCCC1)C2 | · | – | · | · | · | ·
Cc1ccc(/C=N/NC(=O)c2cccc3ccccc23)o1 | – | – | – | – | – | ·
CC(=O)Oc1ccc(/C=C2\N=C(C3CCCCC3)OC2=O)cc1 | – | 16.9µM | – | – | – | –
SMILES | Rab9 promoter act | FLuc modulator | NPC1 promoter act | ELG1 DNA repair | ELG1 genotox | SMN2 splice up
CSc1nncc(-c2ccccc2)n1 | – | – | – | ? | – | –
CC1C(=O)NN=C1C(=O)N/N=C\C(Br)=C\c1ccccc1 (centres undefined) | 2.2µM | 1.5µM | 2.5µM | ? | ? | 22µM
C/C(=C\C(=O)c1ccc(Br)cc1)Nc1ccc(Cl)cc1 | – | 27µM | – | ? | ? | ·
O=[N+]([O-])c1cc(Cl)cc(/C=N/NC(=S)Nc2ccc(S(=O)(=O)N3CCOCC3)cc2)c1O | – | ? | – | 13µM | – | ·
O=C(Nc1ccc2nn(-c3ccc(F)cc3)nc2c1)c1cccnc1 | – | – | – | – | – | –
O=C(OCc1cc(=O)n2nc(-c3cccs3)sc2n1)c1ccc(F)cc1 | · | – | · | · | · | ·
CN(C(=O)/C=C/c1ccc2c(c1)OCO2)c1ccccc1 | ? | ? | ? | ? | – | ?
CCCC[C@]12Cc3ccccc3C(O1)c1c(cc(-c3ccccc3)oc1=O)O2 | –[1.84 µM] | –[11.5 µM] | –[1.84 µM] | · | · | ·
Cc1ccc2cc(NC(=O)CC(CC(=O)O)c3ccccc3)ccc2n1 (centres undefined) | – | – | – | – | – | ·
COc1ccc(CC(=O)Nc2ccc(C(=O)Nc3nccs3)cc2)cc1OC | – | – | – | – | – | –
O/N=C/c1cc(Br)ccc1OCc1cccc(F)c1 | – | ? | – | – | – | –
Cc1ccsc1/C=N/NC(=O)c1ccccn1 | 2.51µM | 8.49µM | 2µM | ? | ? | 11.2µM
O=c1[nH]c(/C=C/c2ccc(Br)cc2)nc2ccccc12 | 0.4µM | 0.17µM | 0.32µM | ? | ? | ·
CC(NC(=O)c1ccc(N2Cc3ccccc3Oc3ncccc32)s1)c1ccccc1 (centres undefined) | · | – | · | · | · | ·
Cc1ccc(NC(=O)C2COc3ccccc3O2)cc1 (centres undefined) | 3.55µM | 23.9µM | 2.82µM | ? | ? | ·
CCCc1cc(C(=O)N2CCCC(C(=O)c3cc(C)c(OC)c(C)c3)C2)n(C)n1 (centres undefined) | – | – | – | 8.2µM | – | ·
O=C(NCc1ccc(F)cc1)c1cc2c(=O)n3ccccc3nc2s1 | · | – | · | · | · | –
Cc1ccc(-c2nnn3c2nc(NCC(C)c2ccccc2)c2ccccc23)cc1 (centres undefined) | · | ? | · | · | · | –
COc1ccc(/C=N/N=C/c2ccc(OC)c(O)c2)cc1O | – | 23.9µM | – | – | – | –
CC(NC(=O)CN1C(=O)COc2ccc(S(=O)(=O)N3CCCCCC3)cc21)c1ccccc1 (centres undefined) | · | – | · | · | · | –
CS(=O)(=O)N(CCC#N)Cc1ccc(/C=C2\C(=O)Nc3ccccc32)o1 | – | – | – | 7.3µM | – | –
Cc1cc(O)ccc1Nc1nc2ccccc2nc1Nc1ccc(O)cc1C | – | 16.9µM | – | – | – | –
O=C(O)c1ccc(S(=O)(=O)/N=C2\C=C(Nc3ccccc3F)C(=O)c3ccccc32)cc1 | – | ? | – | ? | – | ·
CC(C)(C)CNC(=O)c1cccc2c1C(=O)c1ccc(N3CCCC3)cc1S2(=O)=O | · | · | · | 16µM | – | ·
CC1=C(C(=O)Nc2ccccc2)C(c2ccncc2)n2nc(SCc3ccccc3Cl)nc2N1 (centres undefined) | · | – | · | · | · | –
O=C(Nc1nccs1)c1ccc(Cl)c(S(=O)(=O)N2CCOCC2)c1 | – | – | – | 21µM | – | –
O=C(CSc1nnc(NC(=O)c2ccccc2Cl)s1)Nc1ccc2c(c1)oc1ccccc12 | ? | 0.95µM | 3.5µM | ? | ? | 35µM
CCOC(=O)c1sc(NC(=O)CSc2ncn(-c3ccccc3)n2)nc1C | – | – | – | – | – | –
